Common to all, as to design: species or system human, MV4-11 + K-562 + COLO205 + SK-N-BE2 + OVCAR-8
Experiment [1] has as its system ADCK1. To be noted: read-out: apparent Kd, n = 1.
The subject of experiment [2] is CSNK1A1. Particulars: read-out: apparent Kd, compound concentrations: 100 nM and 1000 nM (sheet 'Samples'), n = 1.
The test system of experiment [3] is CSNK1E. Particulars: read-out: apparent Kd, compound concentrations: 100 nM and 1000 nM (sheet 'Samples'), n = 1.
The test system of experiment [4] is MAPK8. To be noted: read-out: apparent Kd, n = 1.
Experiment [5] relates to RIOK2. To be noted: read-out: apparent Kd, compound concentrations: 100 nM and 1000 nM (sheet 'Samples'), n = 1.
Experiment [6] deals with CDK17. Particulars: read-out: apparent Kd, compound concentrations: 100 nM and 1000 nM (sheet 'Samples'), n = 1.
The test system of experiment [7] is PHKG2. To be noted: read-out: apparent Kd, compound concentrations: 100 nM and 1000 nM (sheet 'Samples'), n = 1.
For experiment [8], the system named is RPS6KA4. To be noted: read-out: apparent Kd, compound concentrations: 100 nM and 1000 nM (sheet 'Samples'), n = 1.
In experiment [9] the test system is STK16. Particulars: read-out: apparent Kd, n = 1.
Experiment [10] relates to STK3. Particulars: read-out: apparent Kd, compound concentrations: 100 nM and 1000 nM (sheet 'Samples'), n = 1.
In experiment [11] the test system is TNIK. Particulars: read-out: apparent Kd, compound concentrations: 100 nM and 1000 nM (sheet 'Samples'), n = 1.
Experiment [12] relates to HCK. To be noted: read-out: apparent Kd, compound concentrations: 100 nM and 1000 nM (sheet 'Samples'), n = 1.
The test system of experiment [13] is SRC. Particulars: read-out: apparent Kd; compound concentrations: 100 nM and 1000 nM (sheet 'Samples'), CATDS: 1.60653948835471E-2; n = 1.
Experiment [14] concerns YES1. To be noted: read-out: apparent Kd; compound concentrations: 100 nM and 1000 nM (sheet 'Samples'), CATDS: 1.8559890598855499E-2; n = 1.
The subject of experiment [15] is PRKAA2. Particulars: read-out: apparent Kd, compound concentrations: 100 nM and 1000 nM (sheet 'Samples'), n = 1.
Experiment [16] concerns PRKX. To be noted: read-out: apparent Kd; compound concentrations: 100 nM and 1000 nM (sheet 'Samples'), CATDS: 7.1625839917235003E-3; n = 1.
Experiment [17] deals with ROCK2. Particulars: read-out: apparent Kd, n = 1.
The test system of experiment [18] is BUB1. To be noted: read-out: apparent Kd; compound concentrations:100 nM and 1000 nM (sheet 'Samples'); n = 1.
Where [19] appears, read: compound concentrations:100 nM and 1000 nM (sheet 'Samples').

Where two headings read alike, the source gives them in different places.

Take `c1cnn2ncc(-c3ccnc(Nc4ccc5c(c4)OCCO5)n3)c2c1` [GW806290X]: the potency estimated from few doses in experiment [1] (compound concentrations: 100 nM and 1000 nM (sheet 'Samples'), CATDS: 2.0516224728304101E-2) is 1820 nM; in experiment [2] (CATDS: 2.11429118311642E-2), 1620 nM; in experiment [3] (CATDS: 2.4076386460309102E-2) it was 1050 nM; in experiment [4] (compound concentrations: 100 nM and 1000 nM (sheet 'Samples'), CATDS: 3.07479356857355E-2), 532 nM; in experiment [5] (CATDS: 4.9537974032322102E-2), 183 nM.
As to `O=C(O)C(F)(F)F.O=c1[nH]ccc2nc(N[C@@H]3CCNC3)nc(Nc3ccc4c(c3)S(=O)(=O)CC4)c12` [GSK2181306A], the potency estimated from few doses in experiment [1] (compound concentrations: 100 nM and 1000 nM (sheet 'Samples'), CATDS: 1.2751360912585E-2) was 448 nM; in experiment [6] (CATDS: 9.5654152520578493E-3) it was 979 nM; in experiment [2] (CATDS: 1.4603210367733301E-2) it was 330 nM; in experiment [7] (CATDS: 1.09538750738594E-2) it was 657 nM; in experiment [5] (CATDS: 8.1231795228866102E-3) it was 1810 nM; in experiment [8] (CATDS: 1.6454900639240402E-2), 258 nM. Also, the potency estimated from few doses is 1130 nM in [9] (compound concentrations: 100 nM and 1000 nM (sheet 'Samples'), CATDS: 9.1549687714340792E-3); 381 nM in [10] (CATDS: 1.36866990132516E-2); 467 nM in experiment [11] (CATDS: 1.2529799183739801E-2).
Take `CCn1c(-c2cccnc2O)nc2cnccc21` [SB-736715]: the potency estimated from few doses in experiment [6] (CATDS: 1.55525424836102E-2) is 1200 nM; in experiment [2] (CATDS: 1.24384070369575E-2), 1990 nM; in [12] (CATDS: 1.6731376225889199E-2), 1040 nM; in experiment [4] (compound concentrations: 100 nM and 1000 nM (sheet 'Samples'), CATDS: 1.2937412229939001E-2), 1800 nM; in experiment [7] (CATDS: 1.25059866085428E-2) it was 1960 nM; in experiment [13], 1130 nM. Besides, the potency estimated from few doses was 1460 nM in experiment [9] (compound concentrations: 100 nM and 1000 nM (sheet 'Samples'), CATDS: 1.41773006803768E-2); 2360 nM in experiment [10] (CATDS: 1.16838495849846E-2); 859 nM in experiment [14].
With `NC(=O)c1cc(-c2ccccc2)cc2c(C3CCNCC3)c[nH]c12` [GSK301362A], in [1] (setting [19]), the potency estimated from few doses was 1520 nM.
Take `O=C(O)C(F)(F)F.O=C(O)C(F)(F)F.O=c1[nH]ccc2nc(N[C@@H]3CCCNC3)nc(Nc3ccc(S(=O)(=O)N4CCOCC4)cc3)c12.O=c1[nH]ccc2nc(N[C@@H]3CCCNC3)nc(Nc3ccc(S(=O)(=O)N4CCOCC4)cc3)c12` [GSK2177277A]: the potency estimated from few doses in experiment [6] (CATDS: 6.5557639532583699E-3) is 1380 nM; in [2] (CATDS: 1.2484395279946501E-2), 150 nM; in experiment [3] (CATDS: 1.0000373505011199E-2), 274 nM; in [12] (CATDS: 6.5481840851314196E-3), 1390 nM; in experiment [7] (CATDS: 8.6754793941291007E-3) it was 430 nM; in experiment [15] (CATDS: 4.4200978243391198E-2), 13.7 nM. Moreover, the potency estimated from few doses in experiment [16] was 897 nM; in [5] (CATDS: 6.0080792942577401E-3) it was 2350 nM; in experiment [17] (compound concentrations: 100 nM and 1000 nM (sheet 'Samples'), CATDS: 8.2952674328971108E-3), 503 nM; in experiment [8] (CATDS: 8.4573730907670092E-3), 470 nM; in [9] (compound concentrations: 100 nM and 1000 nM (sheet 'Samples'), CATDS: 8.3784020222335102E-3) it was 485 nM; in experiment [10] (CATDS: 4.2815354509816599E-2) it was 14.4 nM. Further, the potency estimated from few doses in experiment [11] (CATDS: 6.517178775647E-3) is 1420 nM.
Turning to `COc1cc[nH]c1/C=C1\C(=O)Nc2ccc(F)c(C#CC3(O)CCNCC3)c21.Cl` [RO0282986-001], the potency estimated from few doses in [1] (compound concentrations: 100 nM and 1000 nM (sheet 'Samples'), CATDS: 9.6711432627754196E-3) is 1510 nM; in experiment [2] (CATDS: 9.4699947154489802E-3) it was 1660 nM; in experiment [4] (compound concentrations: 100 nM and 1000 nM (sheet 'Samples'), CATDS: 1.15534009295916E-2) it was 801 nM; in [7] (CATDS: 1.06478310552471E-2), 1050 nM; in experiment [15] (CATDS: 1.2623383108322899E-2), 618 nM; in experiment [17] (compound concentrations: 100 nM and 1000 nM (sheet 'Samples'), CATDS: 1.22765922159753E-2) it was 668 nM. The potency estimated from few doses is 111 nM in experiment [8] (CATDS: 2.8007008589504299E-2); 526 nM in experiment [9] (compound concentrations: 100 nM and 1000 nM (sheet 'Samples'), CATDS: 1.3388611542508999E-2); 326 nM in [10] (CATDS: 1.6307369361129399E-2); 550 nM in experiment [11] (CATDS: 1.31715083861153E-2).
Consider `Cc1cc(-c2ccnc(Nc3cccc(C#N)c3)n2)cc(C)c1O` [GSK1440913A], for which, in [1] (compound concentrations: 100 nM and 1000 nM (sheet 'Samples'), CATDS: 7.9755280277017199E-2), the potency estimated from few doses is 1350 nM.
Turning to `CC(C)Oc1ccc2c(-c3ccnc(Nc4ccc(N5CCN(C)CC5)cc4)n3)cnn2n1` [GW696155X], the potency estimated from few doses in experiment [1] (setting [19]) was 44.9 nM; in experiment [18], 853 nM; in [4] (setting [19]), 352 nM; in experiment [9] (setting [19]) it was 39.2 nM.
With `Cl.Cl.NC(CNC(=O)c1cc(Br)c(-c2ccnc3[nH]ccc23)s1)c1ccccc1.NC(CNC(=O)c1cc(Br)c(-c2ccnc3[nH]ccc23)s1)c1ccccc1` (stereo not shown) [GSK1322949A], in [17] (compound concentrations: 100 nM and 1000 nM (sheet 'Samples'), CATDS: 0.12553300825941399), the potency estimated from few doses is 122 nM.
In the case of `CCn1c(-c2nonc2N)nc2c(C#CC(C)(C)O)nc(O[C@@H](CN)c3ccccc3)cc21.O=C(O)C(F)(F)F` [GSK1007102B], the potency estimated from few doses in experiment [1] (setting [19]) is 788 nM; in [17] (setting [19]), 1670 nM.

The record behind these values is PMC11062922 (Nature Chemical Biology, 2023).
